PubChem BioAssay (NCI)
The panel holds about 83,000 compounds, 20% with a hit somewhere; the sample as a whole holds those more often.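 Negative percent growth values reflect cell death: -40 means 40% of the cells present at the start died, and -100 means all died.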 Values without a mark were called inactive. Activity calls are given as the source filed them. The calls were made as follows: active = growth percent below 10; inactive = the rest.

Key:
Experiment in all cases: NCI-60 one-dose screen, 48 h (100 = growth as untreated, 0 = no growth, -100 = all killed)
Conditions in all cases: 10 µM unless noted
[1] = tested on: DU-145 prostate
[2] = tested on: K-562 leukemia
[3] = tested on: MALME-3M melanoma
[4] = tested on: MDA-MB-231 breast
[5] = tested on: RXF 393 renal
[6] = tested on: SF-268 CNS
[7] = tested on: SF-295 CNS
[8] = tested on: SF-539 CNS
[9] = tested on: UACC-257 melanoma
[10] = tested on: M14 melanoma
[11] = tested on: HCT-15 colon
[12] = tested on: HT29 colon
[13] = tested on: SNB-75 CNS
[14] = tested on: SNB-19 CNS
[15] = tested on: U251 CNS
[16] = tested on: PC-3 prostate
[17] = tested on: SK-MEL-5 melanoma
[18] = tested on: UACC-62 melanoma
[19] = tested on: SK-MEL-28 melanoma

Row | SMILES | growth [1] | growth [2] | growth [3] | growth [4] | growth [5] | growth [6] | growth [7] | growth [8] | growth [9] | growth [10] | growth [11] | growth [12] | growth [13] | growth [14] | growth [15] | growth [16] | growth [17] | growth [18] | growth [19]
1 | CC(=O)c1c(C)[nH]c(-c2nc3ccc(N4CCN(C)CC4)cc3[nH]2)c1-c1ccc2c(c1)OCCO2 | 74.3% | 31.2% | 33.7% | 36% | 49.2% | 68.8% | 44.4% | 41.7% | 48.2% | 40.1% | 8.46% (active) | 14.2% | 1.99% (active) | 51.3% | 57.2% | 45.8% | 26.1% | 20.9% | 50.8%
2 | COC(=O)[C@]12CC[C@@H](C(C)=O)[C@@H]1[C@H]1CC[C@@H]3[C@@]4(C)C/C(=C/c5cccnc5)C(=O)C(C)(C)[C@@H]4CC[C@@]3(C)[C@]1(C)CC2 | 68.8% | 18.3% | 29.9% | 76.6% | 30.9% | 68.6% | 75.3% | 81% | 58.1% | 56.7% | 23.2% | 16.5% | 110% | 67.7% | 56.6% | 24.4% | 39.8% | 34.5% | 31.5%
3 | COc1ccc(-c2c(-c3nc4ccc(N5CCOCC5)cc4[nH]3)[nH]c(C)c2C(C)=O)cc1 | 74.6% | 35.1% | 36.4% | 37.5% | 44.8% | 70.3% | 35.7% | 36.9% | 44.7% | 35.6% | 3.79% (active) | 20.8% | 1.76% (active) | 39.7% | 54.3% | 48.7% | 22.2% | 15.7% | 45.8%
4 | N#C/C(=C\c1ccc(-c2ccc(Cl)cc2)o1)c1nc(-c2ccco2)cs1 | 103% | 94.4% | 99.9% | 85.3% | 108% | 101% | 92.9% | 94.7% | 104% | 98.9% | 86.3% | 102% | 86.5% | 93.4% | 96.9% | 92.8% | 91.1% | 79.7% | 97.5%
5 | COC(=O)[C@]12CC[C@@H](C(=O)/C=C/c3cccnc3)[C@@H]1[C@H]1CC[C@@H]3[C@@]4(C)C/C(=C/c5cccnc5)C(=O)C(C)(C)[C@@H]4CC[C@@]3(C)[C@]1(C)CC2 | -67.8% (active) | -21.6% (active) | -95.2% (active) | -81.3% (active) | -93.6% (active) | -80.8% (active) | -98.5% (active) | -96.5% (active) | -58.9% (active) | -80.3% (active) | -46.2% (active) | -45.5% (active) | -98.7% (active) | -87.6% (active) | -87.9% (active) | -14.1% (active) | -98.9% (active) | -67.9% (active) | -96.3% (active)
6 | COc1ccc(NC(=O)c2ccoc2COc2ccccc2)cc1 | 106% | 55% | 99.7% | 95.7% | 93.9% | 97.5% | 98.3% | 96% | 99.7% | 92.1% | 89% | 107% | 87.2% | 89.6% | 96.1% | 91.3% | 100% | 82.7% | 94.6%
7 | CCSc1ncnc2c1ncn2C1OC(CO)C(O)C1O (stereo unspecified) | 22.7% | 15.9% | 53.5% | 64.4% | 36.7% | 19.4% | 31.4% | 25.3% | 59.6% | 29.6% | 30.9% | 19.1% | 57% | 34.1% | 54.5% | 16.8% | 32.6% | 50.7% | 83.1%
8 | C=C(C)[C@@H]1CC[C@]2(C)[C@H](CC[C@@H]3[C@H]4[C@H]5OC[C@@]4(CCC5(C)C)CC[C@]32C)[C@@]1(C)CCCN | 66.2% | 3.82% (active) | -48.5% (active) | 16.7% | 17.4% | 92.1% | -4.38% (active) | 87% | 101% | 25.8% | -79.6% (active) | 6.05% (active) | 95.2% | 94.2% | -19.2% (active) | 64% | 97.4% | 98.5% | 34.7%
9 | Nc1nc2c(c(=O)[nH]1)C(c1ccc3c(c1)OCO3)C=C(C(=O)O)N2 (stereo unspecified) | 112% | 99.7% | 101% | 121% | 120% | 112% | 94.2% | 101% | 97% | 112% | 111% | 108% | 85.6% | 104% | 101% | 113% | 102% | 116% | 96.2%
10 | C=C(C)[C@@H]1CC[C@]2(C)[C@H](CC=C3[C@@H]4CC(C)(C)CC[C@]4(C(=O)OC)CC[C@]32C)[C@@]1(C)CC/C(N)=N/O | 75.1% | 23.9% | 58.9% | 66.1% | -49.4% (active) | 67.9% | 33.6% | 65.3% | -32.1% (active) | 43.8% | 18.5% | 24.3% | 101% | 67.9% | -81.8% (active) | 26.6% | -19.9% (active) | 58.6% | 60.9%
11 | CN(C)c1ccc(-c2ccc(-c3ccc(C(=N)N)c(F)c3)s2)cc1 | -93.7% (active) | -34.3% (active) | 71.3% | -78.4% (active) | -83.2% (active) | -56.9% (active) | -88.1% (active) | -93% (active) | 111% | 97.5% | -80.8% (active) | -61.2% (active) | 98.9% | -71% (active) | -96.2% (active) | -90.4% (active) | -64.9% (active) | -93.3% (active) | 74.5%
12 | C=C(C)[C@@H]1CC[C@]2(C(=O)O)CC[C@]3(C)[C@H](CC[C@@H]4[C@@]5(C)C/C(=C/c6ccc(OC)cc6)C(=O)C(C)(C)[C@@H]5CC[C@]43C)[C@@H]12 | 34.4% | 15.6% | 42.2% | 32.4% | 43.9% | 38.8% | 11.9% | 22.1% | 31.1% | 25.3% | 5.16% (active) | 16% | 27.2% | 32.3% | 25.4% | 15.5% | 6.21% (active) | 17.1% | 41.3%
13 | CN1CCN(CC#CCn2c3c(c4ccccc42)C[C@]2(C)[C@H]4CC[C@@H]5[C@H]6[C@H]7OC(=O)[C@@]6(CCC7(C)C)CC[C@@]5(C)[C@]4(C)CC[C@H]2C3(C)C)CC1 | 35.4% | 12.7% | 113% | 42.7% | 67.1% | 92.9% | 104% | 89.1% | 109% | 80.9% | 38.1% | 30.4% | 113% | 87.6% | 25% | 58.5% | 93.3% | 99.5% | 106%
14 | N#C/C(=C\c1ccc(-c2cccc(C(F)(F)F)c2)o1)c1nc(-c2ccco2)cs1 | 105% | 92.3% | 93.8% | 78.9% | 107% | 99.8% | 94.2% | 91.4% | 105% | 97.8% | 71.7% | 99.8% | 82.2% | 93.8% | 96.4% | 90% | 88.1% | 78.1% | 97.7%
